In ChEMBL document CHEMBL3988442, “University of Dundee, Small-Polar-MMV Screening Library” (2021):
Out of some 53,000 compounds screened, about 900 (1.7%) showed an effect of 50% or more. Shown is part of a subset that was picked to be rich in strong results.

What follows are compounds tested on Mycobacterium tuberculosis (assay: Cornell - Phenotypic assay to identify agents that inhibit growth of Mycobacterium tuberculosis). Details: 10 mM as filed; unlikely as a test dose.
Assay type: functional
Set-up: scale not given: direction of the effect not stated beside the values

| Structure (SMILES) | Percent Effect |
| --- | --- |
| CN1[C@@H](C(=O)NCC2CC2)C[C@@H]2CN(Cc3ccco3)C[C@@H]21 | 11.69% |
| O=C(NCc1cccnc1)C1=NN(c2ccccc2)C(=O)CN1 | -12.05% |
| Cc1ccccc1OCCCNC(=O)C1(C)CC(=O)N2C=CC=CC2=N1 (stereo not given) | 54.27% |
| Cc1ccc(CN2CCCC(c3cnccn3)C2)s1 (stereo not given) | 14.09% |
| CC1Cc2cc(-c3cncn3CC(=O)NC(C)(C)C)ccc2N1C.Cl (stereo not given) | -2.378% |
| COC(=O)C1=NOC(Cc2cc(OC)c3c(c2)OCO3)C1 (stereo not given) | 104.6% |
| CC1Cc2ccccc2N1Cc1occc1C(=O)O (stereo not given) | -3.286% |
| C/N=C1\c2cc3cc(OC)ccc3n2CCN1C.Cl | -3.392% |
| Cc1cc(N2CCC(CO)(CC3CCCCO3)CC2)c2ccccc2n1 (stereo not given) | 0.8134% |
| CCOCC(O)CN1CCN(C(=O)c2ccc(N(C)C)nc2)CC1 (stereo not given) | 18.97% |
| CCN(C(=O)c1nc2c(s1)CCCN2c1ccc(C)nn1)C(C)C | 10.96% |
| O=C(NCC(O)c1ccsc1)Nc1cccs1 (stereo not given) | 98.83% |
| CCOCC1CN(Cc2ccc(OC)cc2)Cc2nn(C)cc21.O=C(O)C(F)(F)F (stereo not given) | -10.16% |
| N[C@H]1CC[C@@H](n2cc(C(=O)N[C@H]3CCCc4ccccc43)nn2)CC1 | 52.81% |
| Cc1ccc(N2C[C@@H]3OCCN(Cc4c(C)noc4C)[C@@H]3C2)nn1 | 2.66% |
| O=S(=O)(Cc1ccccc1Cl)N1CCC2(CC1)OCCS2 | 47.83% |
| Cc1nc(NCc2ccc(C)o2)cc(C2CCNCC2)n1 | -17.21% |
| COc1ccc(NC2CCCN(Cc3cnc(N(C)C)s3)C2)cc1OC (stereo not given) | 55.76% |
| CN(Cc1ccc(F)cc1)[C@@H]1CN(S(=O)(=O)N(C)C)C[C@H]1O | 11.25% |
| Cc1ncc(CNC(=O)CCc2cccs2)c(C2CCCN2C)n1 (stereo not given) | -2.251% |
| Cc1cc(C(=O)N2CCN(c3ncc4c(n3)CCOC4)CC2)sc1C | 45.6% |
| CNS(=O)(=O)c1cccc(S(=O)(=O)Nc2ncc(C)s2)c1 | 51.19% |

| Structure (SMILES) | Percent Effect |
| --- | --- |
| c1ccc(CCN2CC(n3cccn3)C2)nc1 | -9.048% |
| CN1C(=O)C2(CC(=O)Nc3[nH]ncc32)c2cc(F)ccc21 (stereo not given) | 1.042% |
| CC(C)c1ccc(CN2CCN(C(=O)c3cc(C4CC4)[nH]n3)CC2)cc1 | -22.19% |
| COC(=O)CCc1c(C)nc2cc(O)nn2c1C | -35.79% |
| O=C(CCn1ccc(=O)[nH]c1=O)N1CCC(Oc2ncccc2Cl)CC1 | 20.85% |
| Cn1cc(-c2c(C#N)c(N)nc3c2CCc2[nH]ccc2-3)cn1 | 95.48% |
| Cc1cc(NC(=O)C(C)N2CCN(c3ccccc3F)CC2)no1 (stereo not given) | 2.813% |
| CCc1ccc(CN2C[C@@H](c3nc(C)no3)C[C@H]3OCC[C@H]32)o1.O=C(O)C(F)(F)F | 28.15% |
| Cc1noc(C)c1-c1cccc(C2CCN(S(=O)(=O)N(C)C)CC2)n1 | 42.71% |
| Cc1ncsc1C(=O)N1CCCC(n2cncn2)C1 (stereo not given) | -11.33% |
| Cc1ccc(NCC2(O)CCNCC2)cc1C | -25.1% |
| Cc1cc(C)n(C2CN(Cc3noc(-c4ccccc4)n3)C2)n1 | 16.77% |
| Cc1ccc(-c2nc(CN3CCn4c(C)nnc4C3)co2)cc1 | -23.96% |
| CS(=O)(=O)N1CCCC12CCCN(S(=O)(=O)c1cc(F)cc(F)c1)C2 (stereo not given) | 2.906% |
| Cn1nccc1-c1cccc(CC2CCN(S(C)(=O)=O)C2)n1 (stereo not given) | 50.09% |
| COc1cccc(CNC(=O)CN2CCCC(Cn3cncn3)C2)c1 (stereo not given) | -43.6% |
| CCNC(=O)[C@@H]1C[C@@H](NC(=O)c2cc(C)on2)CN1Cc1ccccn1 | -5.653% |
| CCCn1cc(-c2cc(-c3cnc(OC)nc3)c(C#N)c(N)n2)c(C)n1 | 56.67% |
| CC(C)c1nc(CNc2ccc(N3CCC(CO)CC3)cn2)cs1 | 20.33% |
| CCn1cc2c(n1)C(COC)CN(C(=O)c1ccccn1)C2 (stereo not given) | 22.8% |
| CC(C)c1noc(C[S+]([O-])CC(=O)Nc2ccc(F)c(F)c2)n1 (stereo not given) | 60.65% |
| FC1(F)CCN(Cc2ccncc2)CC12CCN(c1cccnc1)C2.O=C(O)C(F)(F)F.O=C(O)C(F)(F)F.O=C(O)C(F)(F)F (stereo not given) | 6.416% |

| Structure (SMILES) | Percent Effect |
| --- | --- |
| c1ccc(Cc2nc(CNCCn3cccn3)cs2)cc1 | 73.18% |
| Fc1cccc(CN2CCC(c3n[nH]c4ncccc34)CC2)c1F | 12.02% |
| CS(=O)(=O)N1CCC(CNc2cc(Cl)ccc2C#N)CC1 | -6.261% |
| CCc1ccccc1-n1nnc(C(=O)O)c1-c1ccccn1 | 8.629% |
| Cc1ccnn1CCC(=O)N1CCCC[C@]2(C)NC(=O)CCC[C@H]12 | 0.426% |
| CN(C)CC1CN(c2cnc3ccccc3n2)CCO1 (stereo not given) | -10.68% |
| CCS(=O)(=O)NCCNc1cc(-n2cccc2)ncn1 | 13.54% |
| O=C(O)C(F)(F)F.O=C(O)C(F)(F)F.c1cnc(N2CC3(CCN(Cc4cccnc4)C3)C2)nc1 | -25.95% |
| CC(C)c1cc(CN2CCNCC2)no1 | 107.4% |
| CNC(=O)c1cn[nH]c1C1CCN(Cc2ccccc2F)C1 (stereo not given) | -6.719% |
| Cc1nc(CN(C)C2CCCN(c3ccccc3)C2)no1 (stereo not given) | -1.27% |
| CCN(CC)CCNS(=O)(=O)c1cccc(CSC)c1 | 5.575% |
| Cc1cc(-c2cc(F)ccc2C(=O)O)nc(C2CCCN(C)C2)n1 (stereo not given) | 0.614% |
| Cc1cccc(OCCN2CCC(c3ccnn3CCO)CC2)c1 | -13.34% |
| O=C(C1CC1)N1CCC2(CCCN2Cc2ccc(F)cc2)CC1.O=C(O)C(F)(F)F | 3.548% |
| CCCN1CCN(Cc2cc3cc(OCC)ccc3[nH]c2=O)CC1 | 16.06% |
| Cn1cc(S(=O)(=O)NCC(C)(O)c2ccsc2)cn1 (stereo not given) | -58.46% |
| COc1ccc(-n2cnc(Cl)c2CO)cc1 | 11.93% |
| CCS(=O)(=O)N1C[C@@H](C(=O)NC(C)C)[C@@]2(Cc3ccccc3C(=O)N2)C1 | 50.91% |
| Cc1cnn(CC2CCCCN2C(=O)c2ccc3nncn3c2)c1 (stereo not given) | -11.21% |
| CC(C)N(C)S(=O)(=O)N(C)Cc1ccc2c(c1)OCO2 | -6.095% |
